Bioassay records from PubChem BioAssay.
Pf growth 96h – P. falciparum growth inhibition at 96 hour, primary screen for plastid delayed-death inhibitors. P. falciparum luciferase reporter growth, 96 h. Potency, µM (highest dose often 28.7 µM), without a hit: top-dose activity change, negative = inhibition, hits mostly inhibitors. actives 6.9% (n = 320,000); further: potency means the concentration at half of the fitted maximal effect; on the % scale 0 is the no-effect control and ±100 the full control effect
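Infected RBCs, 2% Hct / 0.05% parasitemia final; luciferase-reporter P. falciparum; cpd 96 h, 37 C, 5% CO2; luciferase detection reagent; luminescence.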
Shiga inhibitor – Shiga toxin inhibition; inhibition, % at 38.7 µM; AID 2315; actives 9.2% (n = 290,000); Vero cells, Shiga toxin protein synthesis inhibition reporter; in the data active means inhibition mostly above about 28%, no sharp cut-off; inactive means mostly below about 43%; further: 0% is about no effect
AMA1-RON2 inh – disrupts binding of P. falciparum AMA1 to RON2; AlphaScreen AMA1-biotinylated RON2 peptide binding; Potency, µM (doses to about 58.2 µM), without a hit: at the top dose activity change, negative = inhibition, hits mostly inhibitors; actives 0.2% (n = 360,000);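 further: potency means the concentration at half of the fitted maximal effect; 0% = vehicle wells and -100% = peptide control; nearly all actives have a fitted effect of over 45% in size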
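AMA1 (3D7) with his tag at 25 nM final met compounds first, then biotinylated RON2 peptide at 25 nM; detection used donor plus acceptor beads, 10 µg/mL apiece, read by AlphaScreen after 30 min at room temperature.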
Pf growth 48h – P. falciparum growth inhibition at 48 hours (one generation); actives 5.9% (n = 310,000); P. falciparum luciferase growth in erythrocytes, 48 h; Potency, µM (top dose mostly 28.7 µM), for inactives: top-dose activity change, negative = inhibition, most hits filed as inhibitors; further: potency means the concentration at half of the fitted maximal effect; on the % scale 0 is the no-effect control and ±100 the full control effect
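Erythrocytes infected with P. falciparum carrying an integrated firefly luciferase reporter (2% hematocrit, 0.1% parasitemia final) were exposed to compounds in RPMI 1640 with 0.5% Albumax at 37 C, 5% CO2. Growth inhibition was scored as reduced luminescence.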
Cycloheximide cs – counter-screen for Shiga toxin inhibitors: cycloheximide protein synthesis inhibition. cell reporter, cycloheximide protein synthesis inhibition counterscreen. max response, %. actives 12% (n = 300,000); in the data active means max response mostly above about 13%, no sharp cut-off; inactive means mostly below about 14%; further: read at 38.3 µM for the half of the compounds with a filed dose; 0% is about no effect
HCV inh – inhibitors of hepatitis C virus infection. Huh7.5.1 HCVcc-Cre infection, luciferase reporter, 44 h. Potency, µM (highest dose often 41.8 µM), inactives show top-dose activity change, negative = inhibition, hits mostly inhibitors. AID 651820. actives 3.4% (n = 340,000); further: potency means the concentration at half of the fitted maximal effect; on the % scale 0 is the no-effect control and ±100 the full control effect
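Whole-lifecycle infectious HCVcc-Cre system; cells 1,000/well, compound then virus (~0.5 moi) added 4 h after plating, 44 h culture. Luciferase read 15 sec following 15 min substrate incubation, room temp.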
Numbers without * were called inactive; ? = inconclusive; . = no result given; [ ] = dose if it differs, or a comment. Compounds with a hit are over-represented: about 21% of the library has one in this group of screens. Unless noted, the call rests on the fitted dose curve; in most records, active means well fitted curve in the direction sought with a large enough effect; inconclusive means small, poorly fitted or top-dose-only effect, or another doubt; inactive means no such curve, though single readings can be large; an effect the other way counts as inactive or inconclusive.

SMILES | Pf growth 96h | Shiga inhibitor | AMA1-RON2 inh | Pf growth 48h | Cycloheximide cs | HCV inh
Nc1ccc(NC(=O)NC2CCCCC2)cc1 | -5% | 61* | -17% | 84% | 38* | 12%
CCCCn1nnnc1C(c1ccccc1)N1CCN(C/C=C/c2ccccc2)CC1 (stereo unspecified) | . | . | -22% | . | . | .
NC(=O)C1CC(=O)N(Cc2ccc3c(c2)OCO3)C(=Nc2ccccc2)S1 (stereo unspecified) | 15µM* | -16 | -4% | -20% | -5 | 12%
CCCCNC(=O)C1(C)CCCCN1Cc1ccc2ccccc2c1 (stereo unspecified) | . | . | 3% | . | . | .
CN1C(=O)/C(=C/c2cccc(Cl)c2)Sc2ccc(C(=O)N3CCOCC3)cc21 | ? | -8 | -10% | ? | -1 | 11µM*
O=C(Cc1ccc2cccnc2c1)c1ccc(O)cc1O | . | 34* | 35% | . | 29* | 5%
COc1cc(CNc2ccc(S(N)(=O)=O)cc2)ccc1OCc1ccccc1F | . | . | -9% | . | . | 11µM*
O=C(Nc1ccc(C(=O)N2CCOCC2)cc1)c1cccs1 | -19% | 51 | -16% | -7% | 18 | ?
COc1cccc(CN(C)C(=O)Cc2c[nH]c3ccccc23)c1 | 0% | 23 | 5% | 1% | 20* | -6%
Cc1ccc(NS(=O)(=O)c2ccc(C(=O)NCc3cccnc3)cc2)cc1 | ? | 76* | -1% | 75% | 55* | ?
CNC(=O)Oc1ccc(-c2cn3cc(C)ccc3n2)cc1 | ? | 6 | 9% | -81% | -2 | ?
N#CCC(=O)Nc1ccc(C(=O)N2CCN(S(=O)(=O)c3ccc4ccccc4c3)CC2)cc1 | ? | -5 | -2% | 15µM* | -1 | 14%
CCCCCNc1nc(N2CCCC2)c2c(c1C#N)CCN(C)C2 | 0% | -18 | ? | 4.1µM* | -10 | ?
COc1cc(CNc2ccc(N3CCCC3)cc2)ccc1OCc1ccccc1 | 8% | 55* | ? | 8.3µM* | 42* | ?
O=c1nccc(N/N=C/c2ccccc2)[nH]1 | 66% | 37* | -15% | . | 37* | 13%
O=C(Nc1ccccn1)Nc1ccccc1Cl | 16% | 50* | -2% | 61% | 32* | -1%
Cc1nnc(Nc2ccc3c(c2)OCO3)c2ccccc12 | ? | 114* | -7% | 82% | 20 | 25%
CCOC(=O)c1c(CN2CCOCC2)n(-c2ccccc2)c2cc(Br)c(OC)cc12 | . | -18 | -12% | ? | -2 | ?
C#CCn1c2ccccc2c2nc3ccccc3nc21 | ? | 15 | 12% | -1% | 3 | 20%
CCOC(=O)C1(CCOc2ccccc2)CCN(Cc2ccc(OCCO)cc2)CC1 | ? | -15 | -17% | ? | -3 | ?
COc1ccc(-c2cc(-c3nnc(COC(=O)CC4CC5CCC4C5)o3)c3ccccc3n2)cc1OC (stereo unspecified) | 0% | -7 | 157% | 9.3µM* | -3 | -17%
CC(C)(C)c1ccc(OCCCCCCN2CCNCC2)cc1 | . | . | -21% | . | . | 7.9µM*
CNC1=C(N(C(C)=O)c2ccc(Br)cc2)C(=O)c2ccccc2C1=O | 0.029µM* | -13 | -1% | 0.042µM* | -8 | ?
Oc1ccc2ccccc2c1C=NC1CCCCC1 | ? | 28 | 0% | ? | 24 | -4%
C/C(N=Nc1nc2ccccc2s1)=N\Nc1ccccc1O | 8% | 30 | 46% | 2.6µM* | 11 | ?
SMILES | Pf growth 96h | Shiga inhibitor | AMA1-RON2 inh | Pf growth 48h | Cycloheximide cs | HCV inh
CCOc1ccc(CN(C)c2ccc(S(=O)(=O)N3CCN(C)CC3)cc2[N+](=O)[O-])cc1OC | ? | . | -27% | ? | . | ?
CNc1nc(-c2c[nH]c3ccccc23)cs1 | ? | -2 | ? | . | 6 | ?
COc1ccc(-c2nc(C#N)c(NCCc3ccccc3)o2)cc1OC | . | 50 | -3% | 13% | 22* | ?
Cc1ccccc1OCC(=O)OCC(=O)NC1CCCC1 | . | . | -5% | . | . | .
Cc1cc(C)c(C)c(OC(=O)c2sc(Cl)nc2C)c1 | -19% | 19 | 3% | -28% | -1 | 6%
CN(C)c1ccc(/C=C(/NC(=O)c2ccccc2)C(=O)N2CCCC2)cc1 | 7% | -13 | -11% | 15% | -3 | 35%
CCCNC(=O)C1(C)CCN(Cc2ccc(-n3ccnc3)cc2)C1 (stereo unspecified) | . | . | 0% | . | . | .
CCCn1c(SCC(=O)N2CC(=O)Nc3ccccc32)n[nH]c1=O | . | . | -10% | . | . | -3%
CCOC(=O)c1c(NC(=S)Nc2ccccc2)sc2c1CCN(CC)C2 | 58% | 5 | 10% | 6.6µM* | 2 | -29%
CCOc1ccc(S(=O)(=O)N(CC)CC(=O)N2CCOCC2)cc1C | 24% | 4 | 7% | -1% | -5 | -19%
Clc1ccc2ncc(-c3nnnn3-c3ccccc3)c(-c3ccccc3)c2c1 | ? | -17 | -13% | ? | -3 | 2.8µM*
CC(=O)N1N=C(c2ccc(C)cc2)OC1c1cccnc1 (stereo unspecified) | -10% | 61* | -5% | 39% | 18 | 14%
CCCn1nc(C(=O)NNC(=O)CCCOc2ccc(OC)cc2)c2ccccc2c1=O | ? | . | 114% | ? | . | -27%
Cc1c(-c2cc(Br)ccc2O)nc2cc3c(cc2c1C)OCO3 | ? | 47* | -13% | . | 38* | -13%
Nc1nc(Nc2ccccc2Cl)cc(=O)[nH]1 | ? | -7 | 13% | 1% | -1 | 5%
COC(=O)c1c(NC(=O)c2c(-c3ccccc3Cl)noc2C)sc2c1CCC2 | 2.1µM* | -19 | -18% | . | -1 | -3%
O=C(CSc1nnc(-c2cccs2)o1)N1CCCCC1 | ? | 113* | 2% | . | 48* | 6%
O=C(NC(=O)c1c(F)cccc1F)O/N=C1\CCCc2occc21 | 22% | -2 | -4% | 2.3µM* | -3 | 25%
Cc1ccc(N2CC(C(=O)OCc3nc(N)nc(Nc4ccccc4C)n3)CC2=O)cc1 (stereo unspecified) | 3% | . | 3% | 32% | . | 8%
O=C(NC1=NCCS1)c1cccc(Br)c1 | . | . | 37% | . | . | 9%
C[C@@H]1CN([C@H](C)CO)C(=O)c2cc(Br)cnc2O[C@H]1CN(C)C | . | . | 7% | . | . | .
